Unmarked numbers belong to inactive results. How the calls were made is not given here. Where a SMILES comes first, the peptide text is derived from it. [ ]: non-standard residue; d: D form. ξ: configuration not given here. ξV = CC(C)C(N)C(=O)O

For this test, the target named is Pantothenate synthetase (Mycobacterium tuberculosis (strain ATCC 25618 / H37Rv)) (UniProt P9WIL5). The test can be described thus: Recombinant Mtb pantothenate synthetase (PanC) inhibitors, coupled enzyme, confirmatory (AID 375).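 Further: 0% = full reaction with vehicle and 100% = no enzyme background.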 The following applies: coupled enzyme assay; at 10 µM, hits give high values.
Pantothenate synthetase (Mycobacterium tuberculosis (strain ATCC 25618 / H37Rv)), sequence (P9WIL5 whole entry, looked up): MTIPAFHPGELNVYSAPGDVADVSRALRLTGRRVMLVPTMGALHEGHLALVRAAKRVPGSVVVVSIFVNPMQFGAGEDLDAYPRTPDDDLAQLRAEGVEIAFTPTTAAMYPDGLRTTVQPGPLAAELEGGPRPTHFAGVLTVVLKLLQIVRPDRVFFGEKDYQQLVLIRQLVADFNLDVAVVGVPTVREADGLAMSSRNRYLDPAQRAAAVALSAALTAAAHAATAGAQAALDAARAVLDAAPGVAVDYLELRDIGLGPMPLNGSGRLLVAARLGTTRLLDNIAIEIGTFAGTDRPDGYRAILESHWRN
The inhibition is the share of the control response that was lost under treatment. `COC(=O)Cn1c(CN2CCOCC2)nc2c1c(=O)n(C)c(=O)n2C`: the inhibition was 0%. The figure for `CCOC(=O)Nc1cc(OC)c(OC)cc1Cc1nccc2cc(OC)c(OC)cc12` is 0%. In the case of `Nn1c(SCC(=O)Nc2ccc3c(c2)OCO3)nnc1C1CC1`, the inhibition was 4%. As to `O=c1cc(CSc2ccccn2)c2ccccc2[nH]1`, the inhibition is 3%. As for `COc1cccc(C2=NOC(C(=O)N3CCN(c4ccccc4)CC3)C2)c1OC` (stereo not given), the inhibition was 1%.

For the compound `CCOc1ccccc1-c1nc(-c2ccc(NC(=O)Cc3ccccc3OC)cc2)no1`, the inhibition was 2%. With `CCCn1c(=N)n(CC(=O)c2cccs2)c2ccccc21` the figure was 3%; with `O=C(Cn1ncc2c(=O)oc3ccccc3c21)NCCCN1CCCC1=O`, 0%; with `Cc1csc(NC(=O)CSc2nsc(SCC(=O)Nc3nc(C)cs3)c2C#N)n1`, 2%. The figure for `COc1ccc(C2C(C#N)=C(C)NC3=C2C(=O)CC(C)(C)C3)c(OC)c1` (stereo not given) is 0%. The figure for `O=C(NCC1COc2ccccc2O1)c1ccccc1` (stereo not given) is 2%; for `CCCCNC(=O)OCCNC(=O)NC` it is 0%; for `O=C(Nc1nnc(-c2ccc(Cl)cc2)o1)C1CCCCC1` it is 0%.

Regarding `O=C(c1sc2ccccc2c1Cl)N(Cc1cccs1)C1CCS(=O)(=O)C1` (stereo not given), the inhibition is 0%. The figure for `COc1ccccc1-c1cc(C(=O)Nc2cc(C)nn2-c2ccccc2)no1` is 6%; for `Cc1nc2c(=O)oc3ccccc3c2n1-c1ccccc1` it is 0%; for `Cc1cccc(Nc2nc(N)nc(CN3CCC(C(N)=O)CC3)n2)c1C` it is 0%. In the case of `Cc1nn(C)c(C)c1CN(C)C(=O)c1cc2nc(-c3ccco3)cc(C(F)(F)F)n2n1`, the inhibition is 0%.

For `COc1ccc(OC(C)C(=O)N2CCN(c3ccccn3)CC2)cc1` (stereo not given), the inhibition is 7%. The figure for `N#C/C(=C\c1ccc(O)c(O)c1)C(=O)NCCCc1ccccc1` is 0%; for `CCN(CCCNC(=O)C1CCN(S(=O)(=O)c2cccc3nonc23)CC1)Cc1ccccc1` it is 6%. The figure for `COc1cc(NS(=O)(=O)N2CCCC2)cc(OC)c1OC` is 0%; for `COc1ccc(C(=O)Nc2cccc(C)c2)cc1S(=O)(=O)N1CCOCC1` it is 1%; for `Cn1c2c(c(=O)n(C)c1=O)CN(CCCN1CCOCC1)CN2` it is 0%. With `CC(=O)NC(C(=O)NCC(N)=O)C(C)C` (stereo not given) (Ac-[ξV]-Gly-NH2) the figure was 0%. In the case of `N#CCCN(C(=O)Nc1ccc(Cl)cc1)c1ccccc1`, the inhibition is 1%. The figure for `O=C(CSc1nnc(-c2cccnc2)o1)OC1CCCCC1` is 0%; for `COCCN(CC(=O)Nc1ccccc1C)S(=O)(=O)c1ccc(S(=O)(=O)N2CCCC2)cc1` it is 0%; for `CC(C)(C)OC(=O)N1CCC(C(=O)N2CCCCCC2)CC1` it is 5%.

For the compound `CCSc1nc(C)nc2c1oc1ccccc12`, the inhibition is 0%.

Turning to `O=C(Nc1cccc(C(F)(F)F)c1)c1ccco1`, the inhibition is 0%. `CC(C)(C)NC(=O)CC(CC(=O)O)c1ccccc1` (stereo not given): the inhibition was 0%.

Regarding `O=C(CN1CCC(c2nc3ccccc3s2)CC1)NCc1cccs1`, the inhibition is 3%. Turning to `Cc1cc(NS(=O)(=O)Cc2ccccc2)cc(C)c1OCC(=O)N1CCOCC1`, the inhibition was 4%. With `C=CCSc1nnc(-c2ccc(Cl)cc2Cl)o1` the figure was 5%; with `CCn1c(CSc2nc(C)cc(C)n2)nnc1SCC(=O)Nc1ccccc1`, 5%. `Cc1ccc(Nc2nc(CSc3nnc(-c4cccs4)o3)cs2)cc1`: the inhibition was 0%. With `Cc1cc(C(=O)Nc2nc3c(s2)CCCC3)cs1` the figure was 0%; with `O=C(Nc1ccc(N2CCOCC2)cc1)Nc1ccc2nc(-c3ccco3)c(-c3ccco3)nc2c1`, 4%. With `O=C(C1CCC1)N1CCc2cc(S(=O)(=O)N3CCc4ccccc4C3)ccc21` the figure was 7%.

(Values after PubChem BioAssay.)
